The text below walks through data of PubChem BioAssay (NCATS).

The structures appear in SMILES notation. Activity calls are given as the source filed them. The call rests on the fitted dose curve; in most records, active means well fitted activation curve with a large enough effect; inconclusive means small, poorly fitted or top-dose-only effect; inactive means flat fitted curve, though single readings scatter.

The nature of this experiment: Cellular Toxicity (caspase-3) SK-N-SH (AID 661). The note with it: SK-N-SH caspase-3 activation, qHTS, DMSO as zero, staurosporine as full; series mostly up to 91.7 µM. The text has this:
NIH Chemical Genomics Center [NCGC]
NIH Molecular Libraries Screening Centers Network [MLSCN]
National Institutes of Environmental Health Sciences [NIEHS]
National Toxicology Program [NTP]
We have developed a 1536-well cell-based assay for quantitative high throughput screening (qHTS) against a number of cell lines to determine in vitro caspase 3/7 activity of small molecules. This particular assay uses the SK-N-SH cell line which is derived from human neuroblastoma.
NCGC Assay Protocol Summary:
The Caspase-Glo 3/7 assay (Promega) is a homogeneous method to measure caspase-3 and caspase-7 activities in cultured cells. The quantitation of caspase 3/7 activity is based on the cleavage of a peptide-aminoluciferin substrate. After caspase cleaves the substrate the free aminoluciferin is liberated and serves as the substrate of luciferase, which generates the light. The luminescent signal is proportional to amount of caspase 3/7 activity present.
Using the Caspase-Glo 3/7 assay, the amount of caspase 3/7 activity was measured in the SK-N-SH cell line with complete culture medium following compound treatment for 16 hours. The assay was performed in opaque white 1536-well plates. In the screen, tamoxifen and staurosporine were used as positive controls. Library compounds were measured for their ability to cause the activation of caspase 3/7 in the cell line, as reflected by an increase in luminescence signal, in a concentration-dependent manner. Data were normalized to the controls for basal activity (DMSO only) and 100% stimulation (10 uM staurosporine). AC50 values were determined from concentration-response data modeled with the standard Hill equation.
qHTS protocol for caspase 3/7 assay in SK-N-SH cells
[Step] [Parameter] [Value] [Description]
1. Reagent; 5 uL; 1500 SK-N-SH cells/well
2. Time; 5 hr; 37 °C incubation
4. Controls; 23 nL; Tamoxifen 0.23 uM to 100 uM & staurosporine 1.4 pM to 100 uM
5. Time; 16 hr; 37 °C incubation
6. Reagent; 5 uL; Caspase-Glo 3/7 reagent
7. Time; 1 hr; Room Temperature
8. Detection; Luminescence; Viewlux plate reader
Keywords: caspase 3/7, apoptosis, SK-N-SH cell line, luminescence, NTPHTS, NTPHTS_NCGC, NIEHS, EPA, DSSTox, MLSMR, MLSCN, NIH Roadmap, qHTS, NCGC
As to `CCCCCCCCC1CO1` (stereo not given), the result was inactive.

On to `CC/C=C/C/C=C/C/C=C/CCCCCCCC(=O)OCC`, for which the molecule was classed as inactive.

With `C=CC(=O)CC`, the molecule was called inactive.

In the case of `Brc1ccc(-c2ccccc2)cc1`, the outcome was inactive.

`O=C=Nc1ccc(Cl)c(Cl)c1`: the result was inactive.

For `O=C(Cl)c1ccc([N+](=O)[O-])cc1`, the molecule was called inactive.

`Nc1ccc(N=Nc2ccccc2)c(N)c1`: the molecule was classed as inactive.

For `CCCCCCCC/C=C\CCCCCCCC(=O)N(CCO)CCO`, the molecule was classed as inactive.

In the case of `CC(=O)OCc1ccc2c(c1)OCO2`, the molecule was called inactive.

For `c1ccc2c(c1)ccc1ccccc12`, the result was inactive.

For `Cc1cc(-c2ccc(N=Nc3cc(S(=O)(=O)O)c4ccccc4c3N)c(C)c2)ccc1N=Nc1cc(S(=O)(=O)O)c2ccccc2c1N`, the result was inactive.

For the molecule `COc1ccc(C(=O)Nc2ccccc2)cc1[N+](=O)[O-]`, the molecule was called inactive.

For the molecule `CCCCC(CC)COCCCN` (stereo not given), the call was inactive.

As for `S=C(NC1CCCCC1)NC1CCCCC1`, the call was inactive.

Take `Nc1ccc2c(c1)C(=O)c1ccccc1C2=O`: the call was inactive.

As for `CCCCC(CC)COC(=O)COc1ccc(Cl)cc1Cl` (stereo not given), the molecule was called inactive.

Consider `CC(=O)OC1CC(C)OC(C)O1` (stereo not given), for which the result was inactive.

Take `C1CCCNCC1`: the molecule was called inactive.

On to `CCCCOC(=O)COc1ccc(Cl)cc1Cl`, for which the molecule was classed as inactive.

Turning to `C=CC(C)(O)CCCC(C)CCCC(C)CCCC(C)C` (stereo not given), the molecule was called inactive.

As for `Cc1ccccc1OCC1CO1` (stereo not given), the outcome was inactive.

On to `CCCCCCc1ccc(-c2ccc(C#N)cc2)cc1`, for which the outcome was inactive.

For the molecule `CCCCCCCCOc1ccc(C(=O)O)cc1`, the result was inactive.

For the molecule `CC(=O)c1ccc(Cl)c(Cl)c1Cl`, the call was inactive.

For `CC(/C=C/C=C(C)/C=C/C(=O)O)=C\C=C\C=C(C)\C=C\C=C(C)\C=C\C(=O)O`, the outcome was inactive.

With `c1c[nH]cn1`, the outcome was inactive.

On to `O=[N+]([O-])c1cccc(I)c1`, for which the molecule was classed as inactive.

In the case of `CC(CCC(=O)O)(c1ccc(O)cc1)c1ccc(O)cc1`, the molecule was called inactive.

For `NC(=O)Nc1nc2ccccc2[nH]1`, the molecule was classed as inactive.

For `CC(=O)OC(C(=O)c1ccccc1)c1ccccc1` (stereo not given), the call was inactive.

For `CC(C)COC(=O)COc1cc(Cl)c(Cl)cc1Cl`, the molecule was called inactive.

Consider `c1ccc(CSCc2ccccc2)cc1`, for which the outcome was inactive.

As to `CC(C)(C)C(=O)C1C(=O)c2ccccc2C1=O`, the outcome was inactive.

As for `C/C=C/C=C/C=O`, the result was inactive.

Turning to `COc1ccc(C)cc1N`, the result was inactive.

In the case of `Cc1ccc(N)cc1[N+](=O)[O-]`, the result was inactive.

`Nc1cnn([C@@H]2O[C@H](CO)[C@@H](O)[C@H]2O)c(=O)n1`: the call was inactive.

Consider `Nc1ccccc1O`, for which the result was inactive.

On to `CCN(CC)c1ccc(N)cc1`, for which the call was inactive.

Turning to `CC(C)OCC1CO1` (stereo not given), the molecule was called inactive.
